An excerpt weighted towards active compounds, which were near 10% of everything screened.
SW480 rereplic – inducers of DNA re-replication in SW480 colon cancer cells | SW480 DNA re-replication, Hoechst DNA content imaging, 48 h | Potency, µM (titrated, usually from 46.1 µM), for the others: at the top dose re-replication activation, usual class: activators | hit rate 1.8% among 340,000 | AID 624297; further: % of control where 0% means no effect; nearly all actives have a fitted effect of over 55% in size
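Quantitative HTS format with DMSO vehicle controls; 48 hr drug incubation at 37 C, then 40 min Hoechst staining and scanning imager measurement at 405 nm excitation.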
ELG1 DNA repair – blocks ELG1-dependent DNA repair in HEK293T cells. HEK293T ELG1-luciferase reporter, luminescence, 16 h; DNA damage induced by 5-fluorouridine. Potency, µM (highest dose often 46.1 µM), for inactives: top-dose activity change, negative = inhibition, hits mostly inhibitors. hit rate 2.3% among 330,000. AID 504467; further: on the % scale 0 is the no-effect control and ±100 the full control effect; nearly all actives have a fitted effect of over 55% in size
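Cells (2,000 per well) received 5-fluorouridine plus test compound or DMSO and were incubated 16 hr at 37 °C, 5% CO2. Luciferase activity was read by luminescence 30 min after ONE-Glo addition; signal suppression marked inhibition of damage-induced ELG1 function.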
MCF10A rerep – DNA re-replication induction in MCF 10a cells. MCF 10A DNA re-replication, Hoechst nuclear intensity, 48 h. Potency, µM (titrated, usually from 46.1 µM), without a hit: at the top dose activity, positive = re-replication, most hits filed as activators. hit rate 2.9% among 350,000; further: % of control where 0% means no effect; nearly all actives have a fitted effect of over 50% in size
Gal4-VP16 FLuc – inhibits Gal4-VP16 luciferase reporter, ROR gamma counter-screen; Drosophila S2 Gal4-VP16 UAS-luciferase, luminescence, 20 h; Potency, µM (series often up to 53.6 µM), for inactives: at the highest dose activity, negative = inhibition, most hits filed as inhibitors; hit rate 3.5% among 310,000; AID 2546;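 further: Gal4-VP16 expression switched on by copper sulfate through the metallothionein promoter; on the % scale 0 is the no-effect control and ±100 the full control effect; nearly all actives have a fitted effect of over 50% in size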
RORgamma inh – blocks mouse ROR gamma transcriptional activity. Potency, µM (top dose mostly 53.6 µM), for the others: top-dose activity change, negative = inhibition, usual class: inhibitors. AID 2551. P51450. hit rate 5.4% among 310,000. Drosophila S2 Gal4-RORgamma UAS-luciferase reporter, 20 h; further: on the % scale 0 is the no-effect control and ±100 the full control effect; nearly all actives have a fitted effect of over 60% in size
Target sequence (P51450 whole entry, looked up, the tested form may be a part): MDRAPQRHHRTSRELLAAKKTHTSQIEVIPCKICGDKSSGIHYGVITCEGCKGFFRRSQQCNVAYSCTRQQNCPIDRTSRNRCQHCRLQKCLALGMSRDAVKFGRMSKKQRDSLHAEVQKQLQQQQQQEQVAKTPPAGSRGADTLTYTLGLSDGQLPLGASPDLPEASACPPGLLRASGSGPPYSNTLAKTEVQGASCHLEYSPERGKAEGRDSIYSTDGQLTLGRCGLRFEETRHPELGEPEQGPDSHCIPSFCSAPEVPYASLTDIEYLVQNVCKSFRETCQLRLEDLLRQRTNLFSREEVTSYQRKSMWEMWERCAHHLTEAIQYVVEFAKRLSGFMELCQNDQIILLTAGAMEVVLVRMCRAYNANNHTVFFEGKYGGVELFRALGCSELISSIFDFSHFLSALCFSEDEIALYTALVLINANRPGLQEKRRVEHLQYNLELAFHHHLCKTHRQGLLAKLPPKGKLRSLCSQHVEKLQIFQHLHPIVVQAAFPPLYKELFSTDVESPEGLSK
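Drosophila Schneider cells stably carrying a metallothionein-driven Gal4 DBD–ROR gamma fusion and a UAS-Photinus luciferase reporter were exposed to compound for 1 hr, then induced with copper sulfate (700 uM final) for 20 hr at ambient temperature before luminescence reading.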
Numbers without * were called inactive; ? = inconclusive; . = no result shown; [ ] = another dose, or the depositor's remark. The call rests on the fitted dose curve; in most records, active means well fitted curve in the direction sought with a large enough effect; inconclusive means small, poorly fitted or top-dose-only effect, or another doubt; inactive means no such curve, though single readings can be large; an effect the other way counts as inactive or inconclusive. Potency means the concentration at half of the fitted maximal effect.

SMILES	SW480 rereplic	ELG1 DNA repair	MCF10A rerep	Gal4-VP16 FLuc	RORgamma inh
Cc1cccc2cc(C#N)c(SCCN3CCCCC3)nc12	8.2µM*	.	?	.	.
Cc1cccc2cc(-c3nc4ccc(C(=O)O)cc4[nH]3)c(=O)oc12	29%	?	8%	5µM*	2.8µM*
COc1ccccc1/C(C)=N/NC(=O)c1nnn(-c2nonc2N)c1C(C)C	0%	-26%	-7%	-29%	7.1µM*
COc1ccc(-c2nnc(NC(=O)c3ccccc3C)o2)cc1	1%	?	1%	0.79µM*	0.63µM*
CCc1nc(NC(=O)c2sc(C)nc2C)sc1C(=O)OC	-6%	-1%	14%	-16%	-14%
O=C(/C=C/c1ccccc1)Nc1ccc(Cl)cn1	15µM*	?	?	-12%	8%
Cc1cccc(NC(=O)CC2C(=O)NCCN2C(=S)Nc2ccccc2)c1 (centres undefined)	-1%	10%	16µM*	-6%	?
CC(=O)c1ccc(NC(=O)CCS(=O)(=O)c2ccc3c(c2)n(C)c(=O)c(=O)n3C)cc1	0%	8%	-1%	0%	-2%
Cc1cccc(C(=O)/C=C2/c3ccccc3CC(C)(C)N2C)c1	-3%	-12%	19%	10%	43%
CC(C)CC(=O)/C(=C\c1ccc(Cl)cc1Cl)n1cncn1	6.5µM*	21µM*	4.6µM*	5µM*	4.5µM*
COc1cc(-c2nc(=S)[nH][nH]2)cc(OC)c1OC	10%	0%	3%	0%	-25%
Cc1ccc(NC(=O)c2noc3c2CCc2ccccc2-3)cc1	-4%	?	5%	2%	32%
COc1ccc(-c2nc3ccccc3[nH]2)cc1	11%	?	-2%	8.9µM*	7.9µM*
CCC1(c2ccc(Cl)cc2)NC(=O)N(CC(=O)NCc2ccc(F)cc2)C1=O (centres undefined)	3%	-10%	6%	-1%	?
Cc1cccc(-n2c(C)cc(/C=C3\NC(=O)NC3=O)c2C)c1	?	?	16µM*	-3%	1%
Nc1c(C(=O)Nc2ccccc2)sc2nc(-c3cccnc3)ccc12	.	?	.	3%	-4%
Cc1cccc(C)c1NC(=O)CNC(=O)c1cn(-c2ccccc2)nc1-c1ccccc1	1%	-7%	2%	-2%	10%
Cc1ccc(OCc2nnc(SCC(=O)c3ccccc3)n2-c2ccccc2)cc1	30%	23µM*	?	?	?
C=CCn1c(CNc2ccccc2)nnc1SCC(=O)N/N=C/c1ccccc1O	?	?	43%	16µM*	10µM*
Cc1cc(N)ncc1[N+](=O)[O-]	-6%	.	0%	.	.
Cc1cccc(N2CCN(C(=O)CCn3c(=O)[nH]c4ccccc4c3=O)CC2)c1C	-4%	9.2µM*	14%	0%	31%
O=C(N/N=C1\C(=O)c2cccc3cccc1c23)c1ccc(O)cc1	-3%	?	10%	0.32µM*	0.071µM*
CCC(=O)Nc1nn(C)c2nc3c(C)cccc3cc12	21µM*	-18%	6.5µM*	-6%	9%
O=C(NCc1ccccc1)c1onc(CSc2ccc(F)cc2)c1C(=O)NCc1ccccc1	6%	.	17%	.	.
CCOC(=O)N1CCc2c(sc3c2C(=O)NC(c2ccccc2)N3)C1 (centres undefined)	9.2µM*	9%	?	-12%	31%
SMILES	SW480 rereplic	ELG1 DNA repair	MCF10A rerep	Gal4-VP16 FLuc	RORgamma inh
C=C(C(C)=O)C(O)c1ccco1 (centres undefined)	.	.	.	7%	36%
Cc1ccccc1C(=O)Nc1ccc2c(C#N)c3nc4ccccc4nc3n2c1	-6%	18µM*	6%	-5%	-2%
Cc1cccc(-c2cc3nc4c(c(NCc5ccco5)n3n2)CCCC4)c1	?	?	16µM*	-13%	?
O=C(CCN1C(=O)c2ccccc2C1=O)Nc1ccc(-c2nc3ccccc3s2)cc1	?	?	?	-13%	-3%
COc1ccc(-c2nnc(SCC(=O)NNC(=O)Cc3ccccc3)n2C)cc1OC	-5%	6%	0%	-2%	-10%
O=C(Cn1nc(C(F)(F)F)c2c1CCCC2)Nc1ccc2c(c1)OCO2	-1%	-18%	-187%[0.0737 µM]	-2%	2%
COc1cc(N2C(=O)C=CC2=O)c(OC)cc1Cl	?	-13%	5.8µM*	4.5µM*	5.6µM*
CC1CN(C(=S)Nc2cccc([N+](=O)[O-])c2)CC(C)O1 (centres undefined)	-11%	-19%	?	4%	-2%
Cc1ccccc1C(=O)NNC(=O)/C=C\C(=O)O	-5%	?	15%	?	3.5µM*
S=c1[nH]nc(-c2ccncc2)n1/N=C/C=C/c1ccco1	-12%	-2%	-4%	2%	?
COc1ccc(S(=O)(=O)Nc2cccc3c2O[C@H](CN(C)S(=O)(=O)c2ccc(F)cc2)[C@H](C)CN([C@H](C)CO)C3=O)cc1	-8%	6%	11%	.	.
CCCNC(=S)N1CCN(C)CC1	.	18%	-2%	5%	-4%
N#Cc1c(NC(=O)c2ccc([N+](=O)[O-])o2)sc2c1CCC2	10µM*	?	21µM*	?	?
COc1cccc(-c2nc(NCc3ccccc3)c3ccccc3n2)c1O	-46%	2%	28%	?	34%
CCC(C)N(NC(C)=O)c1nc(Cl)nc(NC(C)C)n1 (centres undefined)	-7%	14%	-3%	?	11µM*
Cc1cc(N2CCCC2)nc2ccc(NC(=S)NCCCOC(C)C)cc12	?	3%	?	?	11µM*
O=C(CN1CCN(S(=O)(=O)c2ccccc2)CC1)Nc1ccc([N+](=O)[O-])cc1	14%	21µM*	-4%	-22%	43%
CC(C)(C)C(=O)Nc1ccccc1N1CCN(C(=O)c2ccc(Cl)cc2)CC1	-1%	-30%	0%	1%	12%
NC(=O)c1ccccc1N=Cc1ccccn1	-20%	3%	2%	1%	0%
CC(=O)Nc1ccc(Nc2cc(C)nc3c(-c4ccccc4)cnn23)cc1	10%	?	?	7.9µM*	13µM*
O=C(NNC(=S)NC1CC2C=CC1C2)c1ccncc1 (centres undefined)	2%	11%	?	-4%	-15%
Cc1c(C(=O)N(Cc2ccccc2)C(C)C)oc2ccc(S(=O)(=O)N3CCOCC3)cc12	1%	?	24%	1%	23%
O=C(Nc1nnc(C2=COCCO2)o1)c1ccc(Br)cc1	.	-1%	.	0.5µM*	0.79µM*
COc1cccc(CN(C)CCCn2cnc(C(=O)Nc3ccc(C)c(C)c3)n2)c1	0%[9.22 µM]	.	2%	.	.
